From PubChem BioAssay
For some assays here: Potency and affinity values are given separately. Active and inactive are the calls of the source. Unless noted, no rule for the calls is given here.

Tests used:
[1] = antimalarial activity against Dd2 strain (AID 2302;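 active = growth inhibition above 50% at the single 2 µM test dose, taken to imply half-maximal potency below 2 µM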;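 also: 0% = DMSO untreated growth and 100% = chloroquine plus artemisinin killed control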); conditions: P. falciparum Dd2 in RBCs, LDH growth readout, 72 h; at 2 µM; stronger effect = higher value
[2] = human hepatoma cell viability loss – ATP luminescence, cytotoxicity control for P. falciparum antimalarial project, primary screen (AID 2303;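 active = inhibition above 50%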;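 also: 0% = DMSO wells and 100% = digitonin-killed cells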); conditions: HepG2 viability, 24-48 h, at 10 µM, stronger effect = higher value
[3] = molecular target: L-lactate dehydrogenase (Plasmodium falciparum (isolate CDC / Honduras)) (UniProt Q27743); experiment: PfLDH activity inhibition – cell lysate, 3D7 strain, counter-screen for P. falciparum growth inhibition project (AID 2304);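 also: 0% = vehicle and 100% = reference inhibitor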; conditions: P. falciparum 3D7 crude extract, LDH APAD/NBT absorbance; at 2 µM; stronger effect = higher value
Sequence of L-lactate dehydrogenase (Plasmodium falciparum (isolate CDC / Honduras)) (Q27743 whole entry, looked up): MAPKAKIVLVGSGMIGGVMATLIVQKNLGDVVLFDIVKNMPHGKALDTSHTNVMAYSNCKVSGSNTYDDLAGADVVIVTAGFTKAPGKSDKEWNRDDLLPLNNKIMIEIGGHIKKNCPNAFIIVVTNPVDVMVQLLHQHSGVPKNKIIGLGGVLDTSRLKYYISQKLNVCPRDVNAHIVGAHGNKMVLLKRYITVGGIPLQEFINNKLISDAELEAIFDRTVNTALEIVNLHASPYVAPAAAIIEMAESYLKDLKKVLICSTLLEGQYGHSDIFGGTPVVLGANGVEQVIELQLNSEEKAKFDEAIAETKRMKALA

[4] = inhibition of 3D7 malaria parasite growth – strain 3D7 (AID 2306);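 also: 0% = DMSO wells and 100% = chloroquine plus artemisinin control wells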; conditions: P. falciparum 3D7 erythrocytic growth, LDH absorbance, 72 h; at 2 µM; stronger effect = higher value
[5] = molecular target: Calcium-dependent protein kinase 1 (Plasmodium falciparum (isolate 3D7)) (UniProt P62344); experiment: PfCDPK1 kinase inhibitors, biochemical, TCAMS library (AID 1159585; cut-off not given, nearly all actives have IC50 up to about 0.98 µM;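 also: inhibitors leave more ATP so luminescence rises with inhibition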); conditions: recombinant PfCDPK1, Kinase-Glo ATP depletion luminescence
Sequence of Calcium-dependent protein kinase 1 (Plasmodium falciparum (isolate 3D7)) (P62344 whole entry, looked up): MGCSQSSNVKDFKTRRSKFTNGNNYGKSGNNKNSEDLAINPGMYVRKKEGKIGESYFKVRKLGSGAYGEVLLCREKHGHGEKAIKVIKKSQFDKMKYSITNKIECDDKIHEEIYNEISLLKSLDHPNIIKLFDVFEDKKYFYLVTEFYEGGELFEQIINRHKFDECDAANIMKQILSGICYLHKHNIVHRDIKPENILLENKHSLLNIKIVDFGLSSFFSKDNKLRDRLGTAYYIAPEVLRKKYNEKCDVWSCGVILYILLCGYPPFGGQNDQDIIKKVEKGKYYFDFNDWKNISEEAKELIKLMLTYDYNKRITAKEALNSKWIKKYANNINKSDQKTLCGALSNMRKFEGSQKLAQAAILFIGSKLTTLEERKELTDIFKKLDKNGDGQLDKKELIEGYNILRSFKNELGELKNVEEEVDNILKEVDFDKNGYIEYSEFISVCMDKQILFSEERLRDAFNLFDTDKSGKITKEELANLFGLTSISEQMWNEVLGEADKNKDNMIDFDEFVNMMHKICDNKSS

[6] = molecular target: Plasmodium falciparum protein kinase 6 (PK6, PF3D7_1337100) (UniProt Q8IDW1); experiment: PfPK6 kinase inhibitors, biochemical, TCAMS library (AID 1159586); conditions: recombinant PfPK6, Kinase-Glo ATP depletion luminescence
Sequence of Plasmodium falciparum protein kinase 6 (PK6, PF3D7_1337100) (Q8IDW1 1-305): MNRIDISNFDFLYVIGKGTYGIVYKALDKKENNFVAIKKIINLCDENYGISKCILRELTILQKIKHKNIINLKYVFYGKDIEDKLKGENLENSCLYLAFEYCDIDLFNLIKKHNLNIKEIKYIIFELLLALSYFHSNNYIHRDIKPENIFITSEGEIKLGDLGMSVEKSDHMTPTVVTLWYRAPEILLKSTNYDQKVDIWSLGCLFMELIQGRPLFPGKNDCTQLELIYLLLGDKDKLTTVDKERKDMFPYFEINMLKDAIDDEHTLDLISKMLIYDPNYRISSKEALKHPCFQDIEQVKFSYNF

[7] = molecular target: Protein kinase 7 (PK7), Plasmodium falciparum 3D7 (PF3D7_0213400) (UniProt Q7YTF7); experiment: inhibition of Plasmodium PK7 catalytic activity – biochemical, TCAMS antimalarial set, Kinase-Glo luminescence (AID 1159587); conditions: recombinant PfPK7, Kinase-Glo ATP depletion luminescence
Sequence of Protein kinase 7 (PK7), Plasmodium falciparum 3D7 (PF3D7_0213400) (Q7YTF7 1-343): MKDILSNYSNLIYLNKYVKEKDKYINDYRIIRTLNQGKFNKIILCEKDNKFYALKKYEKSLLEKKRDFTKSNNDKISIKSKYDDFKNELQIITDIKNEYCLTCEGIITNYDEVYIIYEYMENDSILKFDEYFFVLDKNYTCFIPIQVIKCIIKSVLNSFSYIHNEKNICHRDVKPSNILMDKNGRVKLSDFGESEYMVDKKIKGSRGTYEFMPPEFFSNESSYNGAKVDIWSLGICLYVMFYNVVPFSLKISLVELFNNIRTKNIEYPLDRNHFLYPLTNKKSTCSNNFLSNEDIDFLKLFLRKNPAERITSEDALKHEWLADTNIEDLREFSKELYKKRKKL

[8] = molecular target: Calcium-dependent protein kinase 4 (Plasmodium falciparum (isolate 3D7)) (UniProt Q8IBS5); experiment: PfCDPK4 kinase inhibitors, biochemical, TCAMS library (AID 1159588; cut-off not given, nearly all actives have IC50 up to about 0.91 µM); conditions: recombinant PfCDPK4, Kinase-Glo ATP depletion luminescence
Sequence of Calcium-dependent protein kinase 4 (Plasmodium falciparum (isolate 3D7)) (Q8IBS5 whole entry, looked up): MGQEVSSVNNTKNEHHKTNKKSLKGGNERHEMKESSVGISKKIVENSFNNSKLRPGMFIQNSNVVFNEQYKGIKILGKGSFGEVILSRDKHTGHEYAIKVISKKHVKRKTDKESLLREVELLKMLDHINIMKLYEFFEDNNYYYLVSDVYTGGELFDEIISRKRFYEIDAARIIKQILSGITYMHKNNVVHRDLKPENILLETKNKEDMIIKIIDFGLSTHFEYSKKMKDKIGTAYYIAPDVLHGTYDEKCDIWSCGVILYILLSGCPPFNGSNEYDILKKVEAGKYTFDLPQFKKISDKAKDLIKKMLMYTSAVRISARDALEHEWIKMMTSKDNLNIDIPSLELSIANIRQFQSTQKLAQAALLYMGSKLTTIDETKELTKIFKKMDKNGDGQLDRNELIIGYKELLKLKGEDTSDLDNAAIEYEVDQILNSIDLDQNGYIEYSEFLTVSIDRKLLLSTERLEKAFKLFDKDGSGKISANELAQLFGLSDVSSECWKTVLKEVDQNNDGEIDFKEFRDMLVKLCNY

CC(C)CNC(=O)c1cncc(-c2ccc(CNCCCc3ccccc3)cc2)c1
inactive: inhibition [2] 28% | inhibition [3] -6% | outcome [5] | outcome [6] | outcome [7] | outcome [8]
active: growth inhibition [1] 73% | growth inhibition [4] 101%

CO/C(=C\C=C\c1cc2cc(Cl)c(Cl)cc2[nH]1)C(=O)NCCCN1CCCC[C@H]1C
inactive: inhibition [2] 41% | inhibition [3] 3% | outcome [5] | outcome [6] | outcome [7] | outcome [8]
active: growth inhibition [1] 91% | growth inhibition [4] 100%

c1ccc2[nH]c(-c3ccc(-c4ccc(CNC5CC5)cc4)s3)nc2c1
active: growth inhibition [4] 91%
inactive: growth inhibition [1] 19% | inhibition [2] 25% | inhibition [3] -7% | outcome [5] | outcome [6] | outcome [7] | outcome [8]

CC(C)[C@H](NC(=O)c1ccc(O)c(-c2ccc(Cl)c(Cl)c2)c1)C(=O)NC1CCCCCC1
inactive: inhibition [2] -4% | inhibition [3] -2% | outcome [5] | outcome [6] | outcome [7] | outcome [8]
active: growth inhibition [1] 99% | growth inhibition [4] 99%

CC(C)COc1ccc(Cl)cc1Cc1ccc(-c2nc3ccc(C(F)(F)F)cc3[nH]2)o1
inactive: inhibition [2] 14% | inhibition [3] 5% | outcome [5] | outcome [6] | outcome [7] | outcome [8]
active: growth inhibition [1] 51% | growth inhibition [4] 97%

Cc1nc(Nc2cc(Cl)ccc2O)nc(Nc2cc(Cl)ccc2O)c1[N+](=O)[O-]
inactive: inhibition [2] -4% | inhibition [3] 3% | outcome [5] | outcome [6] | outcome [7] | outcome [8]
active: growth inhibition [1] 83% | growth inhibition [4] 98%

Oc1ccccc1CN1CCN(C(c2ccccc2)c2ccccc2)CC1
inactive: inhibition [2] -4% | inhibition [3] -1% | outcome [5] | outcome [6] | outcome [7] | outcome [8]
active: growth inhibition [1] 90% | growth inhibition [4] 98%

NC1CCN(Cc2ccc(-c3cccc(-c4nc5ccc(F)cc5[nH]4)c3)cc2)C1 (stereo not given)
active: growth inhibition [4] 100%
inactive: growth inhibition [1] 16% | inhibition [2] 47% | inhibition [3] 3% | outcome [5] | outcome [6] | outcome [7] | outcome [8]

Oc1ccc(CCNCCCCCCNCCc2ccc(Br)cc2)cc1O
active: growth inhibition [4] 99%
inactive: growth inhibition [1] 5% | inhibition [2] 2% | inhibition [3] -2% | outcome [5] | outcome [6] | outcome [7] | outcome [8]

Clc1ccc(CNC2CCN(CC3CCCCC3)CC2)cc1
active: growth inhibition [4] 92%
inactive: growth inhibition [1] 15% | inhibition [2] 12% | inhibition [3] 5% | outcome [5] | outcome [6] | outcome [7] | outcome [8]

C/C=C/COc1ccc2ccccc2c1CNCCCCCCCCNCc1c(OC/C=C/C)ccc2ccccc12
inactive: inhibition [3] 3% | outcome [5] | outcome [6] | outcome [7] | outcome [8]
active: growth inhibition [1] 86% | inhibition [2] 100% | growth inhibition [4] 87%

CC(C)C[C@H](NC(=O)c1cc2ccccc2s1)C(=O)N[C@H]1CCN(Cc2ccc(I)c(OCCN3CCCC3)c2)C1
active: growth inhibition [1] 88% | growth inhibition [4] 92%
inactive: inhibition [2] 3% | inhibition [3] -1% | outcome [5] | outcome [6] | outcome [7] | outcome [8]

O=C(Nc1cccc(-c2cccc(-c3nc4ccc(C(F)(F)F)cc4[nH]3)c2)c1)c1ccc(=O)[nH]n1
active: inhibition [2] 63% | growth inhibition [4] 103%
inactive: growth inhibition [1] 26% | inhibition [3] 0% | outcome [5] | outcome [6] | outcome [7] | outcome [8]

Cn1cnc2c(SCc3ccc(OCc4ccccc4)cc3)ncnc21
inactive: inhibition [2] 1% | inhibition [3] -6% | outcome [5] | outcome [6] | outcome [7] | outcome [8]
active: growth inhibition [1] 87% | growth inhibition [4] 95%

CCOc1ccc(NC(=O)c2ccc(NCCCN3CC(C)CC(C)C3)c([N+](=O)[O-])c2)cc1 (stereo not given)
active: growth inhibition [1] 60% | growth inhibition [4] 101%
inactive: inhibition [2] 3% | inhibition [3] -4% | outcome [5] | outcome [6] | outcome [7] | outcome [8]

Cc1cc2ncn(-c3nccc(NCc4ccc(F)cc4)n3)c2cc1C
inactive: inhibition [2] 10% | inhibition [3] -2% | outcome [5] | outcome [6] | outcome [7] | outcome [8]
active: growth inhibition [1] 83% | growth inhibition [4] 98%

COc1ccc(NC(=O)Nc2cccc(-c3cccc(-c4nc5c(C)cccc5[nH]4)c3)c2)cc1
inactive: growth inhibition [1] 43% | inhibition [2] -1% | inhibition [3] 2% | outcome [5] | outcome [6] | outcome [7] | outcome [8]
active: growth inhibition [4] 101%

CCc1ccc(C2CCN(CCCCNC(=O)c3ccc(NC(=O)c4ccc(Cl)cc4)cc3)CC2)c(OCCO)c1
inactive: inhibition [3] -3% | outcome [5] | outcome [6] | outcome [7] | outcome [8]
active: growth inhibition [1] 100% | inhibition [2] 94% | growth inhibition [4] 98%

CCc1c[nH]c2c(N(c3ccccc3)S(C)(=O)=O)cc(C(=O)N[C@@H](Cc3ccccc3)[C@H](O)CNCc3cccc(C(F)(F)F)c3)cc12
inactive: inhibition [2] 20% | inhibition [3] 1% | outcome [5] | outcome [6] | outcome [7] | outcome [8]
active: growth inhibition [1] 98% | growth inhibition [4] 93%

O=C(/C=C/c1ccc(C(F)(F)F)cc1)NCCCCCN1CCN(C(=O)Nc2ccc(F)c(Cl)c2)CC1
inactive: growth inhibition [1] -6% | inhibition [2] 35% | inhibition [3] -2% | outcome [5] | outcome [6] | outcome [7] | outcome [8]
active: growth inhibition [4] 89%

CCCNCc1ccc(-c2ccc(CN(CCOC)C(=O)[C@H]3CCCO3)cc2)nc1
inactive: growth inhibition [1] 6% | inhibition [2] 1% | inhibition [3] -3% | outcome [5] | outcome [6] | outcome [7] | outcome [8]
active: growth inhibition [4] 98%

Cc1cc2c(cc1C(F)(F)F)N(C(=O)Nc1ccc(C(=O)NC3CCN(Cc4ccccc4)C3)cc1)CC2 (stereo not given)
inactive: growth inhibition [1] 48% | inhibition [2] 19% | inhibition [3] -6% | outcome [5] | outcome [6] | outcome [7] | outcome [8]
active: growth inhibition [4] 100%

Cc1cc(NC(=O)Nc2ccc(I)c(OCCN(C)C)c2)ccc1Br
active: growth inhibition [4] 101%
inactive: growth inhibition [1] 42% | inhibition [2] 18% | inhibition [3] 4% | outcome [5] | outcome [6] | outcome [7] | outcome [8]

CN(Cc1ccc(-c2ccc(C(F)(F)F)cc2)cc1)C(=O)Cn1c(CCc2cccc(F)c2F)cc(=O)c2ccc(OCCCN3CCCCC3)cc21
active: growth inhibition [1] 90% | inhibition [2] 79% | growth inhibition [4] 103%
inactive: inhibition [3] 5% | outcome [5] | outcome [6] | outcome [7] | outcome [8]

CCCCCCCC1CCN(C[C@H](O)c2ccnc3ccc(OC)cc23)CC1
inactive: inhibition [2] 23% | inhibition [3] 3% | outcome [5] | outcome [6] | outcome [7] | outcome [8]
active: growth inhibition [1] 81% | growth inhibition [4] 94%

CCC(ON1C(N)=NC(N)=NC1(C)C)c1ccc(Cl)cc1 (stereo not given)
active: growth inhibition [1] 90% | inhibition [2] 68% | growth inhibition [4] 91%
inactive: inhibition [3] 3% | outcome [5] | outcome [6] | outcome [7] | outcome [8]

c1cc(CN2CCN(c3ccncc3)CC2)cc(-c2ccc(-c3nc4ccccc4[nH]3)cc2)c1
inactive: inhibition [3] -11% | outcome [5] | outcome [6] | outcome [7] | outcome [8]
active: growth inhibition [1] 100% | inhibition [2] 60% | growth inhibition [4] 100%

CCOc1ccc2c(NN=Cc3cccc(F)c3)cc(C)nc2c1
active: growth inhibition [1] 100% | growth inhibition [4] 100%
inactive: inhibition [2] 0% | inhibition [3] 7% | outcome [5] | outcome [6] | outcome [7] | outcome [8]

CCCN(CCC)CCCN(CCCN(CCC)CCC)c1cc(C)nc(Nc2ccc(Cl)cc2)n1
active: growth inhibition [1] 101% | growth inhibition [4] 101%
inactive: inhibition [2] 34% | inhibition [3] -6% | outcome [5] | outcome [6] | outcome [7] | outcome [8]

Cc1cc(OCCCN2CCCCC2C)ccc1NC(=O)COc1ccc(Cl)cc1C(=O)c1cc(Cl)cc(C#N)c1 (stereo not given)
inactive: growth inhibition [1] 14% | inhibition [2] 23% | inhibition [3] -2% | outcome [5] | outcome [6] | outcome [7] | outcome [8]
active: growth inhibition [4] 91%

CN(C)Cc1ccc(-c2ccc(NC(=O)c3ccc4c(=O)n(Cc5ccoc5)cnc4c3)cc2)cc1
active: growth inhibition [4] 80%
inactive: growth inhibition [1] 16% | inhibition [2] 32% | inhibition [3] 3% | outcome [5] | outcome [6] | outcome [7] | outcome [8]

O=C(c1cccs1)N1CCN(c2ccc([N+](=O)[O-])c(NC3CC3)c2)CC1
inactive: inhibition [2] -5% | inhibition [3] 2% | outcome [5] | outcome [6] | outcome [7] | outcome [8]
active: growth inhibition [1] 95% | growth inhibition [4] 100%

C=CCOC(=O)N1CCC(CNCc2cccc(-c3ccc(-c4nc5c(C)cccc5[nH]4)cc3)c2)C1 (stereo not given)
inactive: inhibition [2] 24% | inhibition [3] 1% | outcome [5] | outcome [6] | outcome [7] | outcome [8]
active: growth inhibition [1] 82% | growth inhibition [4] 103%

O[C@@H](c1ccccc1)[C@@H]1CN(CCc2ccccc2)CC[C@@]1(O)c1ccccc1
active: growth inhibition [1] 92% | growth inhibition [4] 97%
inactive: inhibition [2] -2% | inhibition [3] -2% | outcome [5] | outcome [6] | outcome [7] | outcome [8]

COc1cc(NC(=O)/C=C/c2cc(F)cc(F)c2F)cc(OCCN2CCC(O)(c3ccccc3)CC2)c1
inactive: inhibition [3] 6% | outcome [5] | outcome [6] | outcome [7] | outcome [8]
active: growth inhibition [1] 82% | inhibition [2] 54% | growth inhibition [4] 103%

CCCCOc1cc2[nH]cc(C(=O)OCC)c(=O)c2cc1OCCCC
inactive: inhibition [2] -9% | inhibition [3] -2% | outcome [5] | outcome [6] | outcome [7] | outcome [8]
active: growth inhibition [1] 96% | growth inhibition [4] 97%

O=C(CSc1nc(-c2ccccc2Cl)ns1)Nc1cccc(Cl)c1
active: growth inhibition [1] 89% | growth inhibition [4] 96%
inactive: inhibition [2] -8% | inhibition [3] -4% | outcome [5] | outcome [6] | outcome [7] | outcome [8]

Cc1cccc(-c2nc3cc(NC(=O)c4ccc([N+](=O)[O-])o4)ccc3o2)c1
active: growth inhibition [1] 73% | growth inhibition [4] 94%
inactive: inhibition [2] 8% | inhibition [3] 4% | outcome [5] | outcome [6] | outcome [7] | outcome [8]

COc1ccc2nccc([C@@H](O)CN3CCC(NCc4ccc5c(c4)oc(=S)n5C)CC3)c2c1
active: growth inhibition [1] 68% | growth inhibition [4] 100%
inactive: inhibition [2] 14% | inhibition [3] -6% | outcome [5] | outcome [6] | outcome [7] | outcome [8]

O=C(Nc1cccc([N+](=O)[O-])c1)N(Cc1ccc(Cl)c(Cl)c1)C1CCNCC1
inactive: growth inhibition [1] -2% | inhibition [2] 17% | inhibition [3] -2% | outcome [5] | outcome [6] | outcome [7] | outcome [8]
active: growth inhibition [4] 99%
